The structures appear in SMILES notation. Out of some 390,000 compounds screened, about 4,000 (1%) were called active. Inconclusive results (about 7%) are left out. The entries come from a sample that favours actives as a whole. Values without a mark were called inactive. The call rests on the fitted dose curve; in most records, active means well fitted inhibition curve with a large enough effect; inconclusive means small, poorly fitted or top-dose-only effect, or another doubt; inactive means no such curve, though single readings can be large or run the other way.
Potency means the concentration at half of the fitted maximal effect.

The target in the assay is DNA polymerase iota (Homo sapiens) (UniProt Q9UNA4). The assay is described as follows: qHTS for Inhibitors of Polymerase Iota. To be noted: Pol iota fluorescent replication assay, 10 min; series mostly up to 115 µM; activity, negative = inhibition: at the top concentration. Put shortly: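 Pol iota at 10 nM preincubated 15 min with compounds at room temperature; reaction started with fluorescent substrate, 50 nM final. Fluorescence read kinetically at 0 and 10 min; buffer-only wells as negative control.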
Chain of DNA polymerase iota (Homo sapiens) (Q9UNA4 whole entry, looked up): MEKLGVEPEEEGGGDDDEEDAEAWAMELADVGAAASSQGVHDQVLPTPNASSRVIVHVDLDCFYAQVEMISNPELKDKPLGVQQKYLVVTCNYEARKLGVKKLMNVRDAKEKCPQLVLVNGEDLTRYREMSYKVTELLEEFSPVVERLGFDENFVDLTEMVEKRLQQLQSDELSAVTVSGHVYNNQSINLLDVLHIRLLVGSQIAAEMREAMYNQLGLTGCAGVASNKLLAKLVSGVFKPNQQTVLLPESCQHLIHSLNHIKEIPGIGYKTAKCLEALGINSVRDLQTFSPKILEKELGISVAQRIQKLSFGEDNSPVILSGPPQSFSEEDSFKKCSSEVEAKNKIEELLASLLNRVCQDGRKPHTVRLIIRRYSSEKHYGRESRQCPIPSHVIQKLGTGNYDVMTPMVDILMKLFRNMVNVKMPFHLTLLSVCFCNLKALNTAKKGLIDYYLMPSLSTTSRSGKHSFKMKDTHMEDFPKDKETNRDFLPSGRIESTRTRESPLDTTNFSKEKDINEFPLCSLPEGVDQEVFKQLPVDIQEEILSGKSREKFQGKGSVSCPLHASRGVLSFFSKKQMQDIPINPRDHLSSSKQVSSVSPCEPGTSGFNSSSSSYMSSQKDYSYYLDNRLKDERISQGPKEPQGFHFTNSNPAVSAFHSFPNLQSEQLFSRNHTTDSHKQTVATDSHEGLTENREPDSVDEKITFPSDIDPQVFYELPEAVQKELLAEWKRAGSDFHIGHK
Regarding `CCC(C)N(c1ccc(/C=C/c2ccnc3ccccc23)cc1)C(C)CC` (configuration not stated), the “activity, negative = inhibition” value was 10%. `Cc1c(Cl)cccc1NC(=O)C1CCCN(C(=O)c2cnn(-c3ccccc3)c2-n2cccc2)C1` (configuration not stated): the “activity, negative = inhibition” value is 27.3%.

Consider `Cc1ccc(Cl)cc1N1CCN(C(=O)C2CCC(CNS(=O)(=O)c3cccs3)CC2)CC1` (configuration not stated), for which the “activity, negative = inhibition” value was 4.99%. For `CCOC(=O)c1ccc(NC(=O)c2csc3c2CCCCC3)cc1`, the “activity, negative = inhibition” value was 45.5%. Still for that read-out and setting: the result for `O=C(CCNC(=O)c1ccccc1Cl)NN=Cc1ccco1` reads 29.4%; that for `CCOc1ccc(S(=O)(=O)Nc2ccc3oc4c(c3c2)CC(C)CC4)cc1` (configuration not stated), 8.03%.

On to `C/C(=N\Nc1ccccc1)c1cccs1`, for which the “activity, negative = inhibition” value was 14.5%. For `O=C(NNc1c2ccccc2nc2ccccc12)c1cc2ccccc2cc1O`, the Potency was 39.8 µM (active). For the molecule `CCOc1ccc(OCC)c(Nc2nc3ccccc3n3nnnc23)c1`, the “activity, negative = inhibition” value was 31.1%.

Regarding `C=CCn1c(=S)[nH]c2scc(-c3ccco3)c2c1=O`, the Potency was 4.47 µM (active).

Regarding `O=C(Nc1cc(Cl)cc(Cl)c1)c1ccc2c(c1)N(Cc1cccc(Cl)c1)C(=O)c1ccccc1S2=O` (configuration not stated), the “activity, negative = inhibition” value was -3.86%.

For the molecule `CSc1nc(-c2ccccc2Cl)nc2c1Cc1c(CO)cnc(C)c1O2`, the “activity, negative = inhibition” value is -7.6%. For the molecule `CC(=O)Nc1ccc(S(=O)(=O)NC2(C(F)(F)F)C(=O)Nc3c2c(=O)[nH]c(=O)n3Cc2ccccc2)cc1` (configuration not stated), the “activity, negative = inhibition” value is 13%. Regarding `COc1ccc(CCNC(=O)c2ccc3c(c2)sc2nc(-c4ccc(C)cc4)cn23)cc1OC`, the “activity, negative = inhibition” value was 6.49%. Turning to `O=C1CCCC(O)=C1N=Nc1ccc(S(=O)(=O)N2CCOCC2)cc1`, the Potency was 35.5 µM (active). As for `COc1ccccc1Nc1cc(C(=O)NCCCN(C)C2CCCCC2)c2ccccc2n1`, the “activity, negative = inhibition” value was 9.81%.

With `CC(CCCc1ccccc1)NC(=O)c1nn(-c2ccc(Cl)cc2)nc1CO` (configuration not stated), the “activity, negative = inhibition” value was 0.647%. Regarding `CCc1ccc2ncc3c(-c4ccc(C)cc4)nn(CC(=O)NCc4ccccc4)c3c2c1`, the “activity, negative = inhibition” value was -9.65%. In the case of `CSc1nnc(SCc2nc3sc(C(=O)O)c(C)c3c(=O)[nH]2)s1`, the Potency is 3.98 µM (active). On to `CC(C)(C)OC(=O)N1CCC(c2c(C(=O)NCCc3ccsc3)cnn2-c2ccc(F)cc2F)CC1`, for which the “activity, negative = inhibition” value is -3.98%. As to `COc1ccc(-c2[nH]c3c(c2-c2c(-n4cccc4)n(C)c(=O)n(C)c2=O)c(=O)n(C)c(=O)n3C)cc1`, the “activity, negative = inhibition” value is 33.3%. Take `CCCCC(=O)Nc1nnc(S(=O)(=O)N(C)Cc2ccco2)s1`: the “activity, negative = inhibition” value was -11%. As for `CN(N=O)c1ccc(C=C2c3ccccc3-c3ccccc32)cc1`, the “activity, negative = inhibition” value was -8.63%. For `Cc1nc2nc(SCC(=O)NCc3ccco3)nn2c(C)c1Cc1ccccc1`, the Potency was 50.1 µM (active). With `COc1ccc(NS(=O)(=O)c2cc3c4c(c2)CC(=O)N4CCC3)cc1Cl`, the “activity, negative = inhibition” value was -8.67%.

In the case of `CCOc1cccc2c1N[C@@H](c1ccc(C(=O)O)cc1)[C@H]1CC=C[C@@H]21`, the Potency was 5.62 µM (active). With `OC(CBr)CN1CCCCC1` (configuration not stated), the “activity, negative = inhibition” value is 21.6%. On to `CCn1cc(C(=O)N(C)Cc2ccccc2)c(=O)c2cc(S(=O)(=O)N3CCCCCC3)ccc21`, for which the “activity, negative = inhibition” value was 15.7%. `O=[N+]([O-])c1ccc(C=Nc2ccc(Cl)cc2Cl)s1`: the Potency is 39.8 µM (active). `CC(=O)Nc1ccc(S(=O)(=O)Nc2ccc(-c3ccc4nnc(C)n4n3)cc2)cc1`: the “activity, negative = inhibition” value was 59.5%.

For `CCCS(=O)(=O)C(=C1Nc2ccccc2N1)S(=O)(=O)CCC`, the “activity, negative = inhibition” value was 2.05%.

As to `Cc1cc(OC(C)C(=O)Nc2sc3c(c2C(N)=O)CCCC3)ccc1Cl` (configuration not stated), the “activity, negative = inhibition” value is -7.08%. The same measure, in the same setting: the result for `CCOc1cc(C(=O)O)ccc1OCCOc1ccccc1` reads 21.3%; that for `CCC(=O)N1CCc2cc(Br)cc(S(=O)(=O)CCC(=O)N3CCN(c4ccc(F)cc4)CC3)c21`, 15.6%; that for `COC(=O)c1ccccc1NC(=O)Cn1c(=O)n(-c2cccc(C(F)(F)F)c2)c(=O)c2c(C)c(C)sc21`, -4.45%. On to `CCc1cc2c(-c3ccccc3)cc(=O)oc2c2c1OCN(Cc1ccc(C)cc1)C2`, for which the “activity, negative = inhibition” value was 21.1%.

With `COc1ccc(-c2nc(SCC(=O)N3CCOCC3)n[nH]2)cc1`, the “activity, negative = inhibition” value is 9.38%.

With `Cc1ccccc1NC(=O)CN1C(=O)N/C(=C\c2cccn2-c2cccc(C(=O)O)c2)C1=O`, the Potency was 5.62 µM (active).

In the case of `COc1ccc(/C=C/C(=O)OCC(=O)NC2CCCCCC2)cc1OC`, the Potency is 89.1 µM (active). In the case of `N#Cc1cccc(OC(=O)c2ccc3c(=O)n4c(nc3c2)CCC4)c1`, the Potency is 20 µM (active).

As for `Cc1cc(C)c(-c2csc(NC(=O)CCCc3nc4ccccc4c(=O)[nH]3)n2)c(C)c1`, the “activity, negative = inhibition” value is -0.398%.

As for `Cc1ccc(NC(=O)c2cc(S(=O)(=O)NCCC3=CCCCC3)ccc2F)cc1C`, the “activity, negative = inhibition” value was -3.59%. Take `COC(=O)C1=C(C)NC(=O)/C1=C/c1ccc(CNS(=O)(=O)c2ccc(C)cc2)o1`: the “activity, negative = inhibition” value is 8.35%. Consider `CC(=O)c1ccc(S(=O)(=O)N2CCC3(CC2)OCCO3)cc1`, for which the “activity, negative = inhibition” value is 16.8%.

As for `Cc1[nH]c2ccccc2c1C(=O)C(=O)N(C)c1ccccc1`, the “activity, negative = inhibition” value is 27.1%. On the same count and under the same terms, to `O=C(COc1ccc([N+](=O)[O-])cc1)Nc1cccc(C(=O)Nc2ccccc2C(=O)O)c1` belongs 4.15%; to `CCOc1n[nH]c(-c2ccccc2)n1`, 23%. On to `CC(=O)Nc1ccc(S(=O)(=O)NC2(C(F)(F)F)C(=O)NC(C)=C2C#N)cc1` (configuration not stated), for which the Potency is 22.4 µM (active). Turning to `COc1ccc(-c2cc(C(=O)NCc3cc(OC)c(OC)c(OC)c3)[nH]n2)cc1`, the “activity, negative = inhibition” value was 10.4%.

On to `O=C(O)c1ccc(N/N=C/c2ccc3ncccc3c2)cc1`, for which the “activity, negative = inhibition” value is -5.75%. The same measure, in the same setting: the result for `C/C=C/NNC(=O)Cc1ccc(OC)cc1` reads 11.8%; that for `CCOc1cc2[nH]c(=O)n(Cc3ccc(C(=O)NCCN(CC)CC)cc3)c(=O)c2cc1OCC`, 22.6%. `Cc1ccc(OCC(=O)Nc2ccccc2C(=O)NC2CC2)cc1C`: the “activity, negative = inhibition” value is 11.7%. In the case of `CCCCOc1ccc(C(=O)NO)cc1`, the “activity, negative = inhibition” value was 20.2%.

As to `COC(=O)c1ccc(COc2ccc(/C=C/C(=O)c3ccc(OC)c(CSCC(=O)O)c3)cc2OC)cc1`, the Potency is 20 µM (active). For the molecule `Cc1ccc(Cc2c(C)nc3nc(SCC(=O)NCCN4CCOCC4)nn3c2C)cc1`, the “activity, negative = inhibition” value was 6.43%. In the case of `Cc1ccc2c(=O)c(C(=O)c3cccc(Cl)c3)cn(CC(=O)NCc3ccccc3)c2n1`, the “activity, negative = inhibition” value was -2.34%. For the molecule `O=C(CSCc1cnn(-c2ccccc2)c1-n1cccc1)NCc1ccccc1Br`, the “activity, negative = inhibition” value was 20.1%. On the same count and under the same terms, to `OC(Cc1ccc2ccccc2n1)c1ccc(Cl)c(Cl)c1` (configuration not stated) belongs 13.3%. Same read-out and setting: the result for `CC(C)(C(=O)NO)c1ccccc1` reads 22.6%. Regarding `COC(=O)c1ccccc1NC(=O)Cn1c(=O)cc(C)c2c(C)nn(-c3cccc(Cl)c3C)c21`, the “activity, negative = inhibition” value was 34.6%. `O=[N+]([O-])c1ccc(N(CCO)Cc2ccccc2)c([N+](=O)[O-])c1`: the “activity, negative = inhibition” value is 22.6%.

For the origin of these results see PubChem BioAssay AID588590 (National Center for Advancing Translational Sciences (NCATS), 2011).
